Measurements as given in PubChem BioAssay (NCI).
Compounds without any hit were thinned out: in the full panel of roughly 83,000, 20% have a hit.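 For each line, cells grew in 96-well plates with the test compound present at a single concentration for 48 hours.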 Unmarked numbers belong to inactive results. Calls of active or inactive are those of the source. The calls were made as follows: active = growth percent below 10; inactive = the rest.

Tests used:
Test in all cases: NCI-60 one-dose screen, 48 h (100 = growth as untreated, 0 = no growth, -100 = all killed)
Details in all cases: 10 µM unless noted
NCI-H23 lung = system: NCI-H23 lung
NCI-H226 lung = system: NCI-H226 lung
NCI-H322M lung = system: NCI-H322M lung
HOP-62 NSCLC = system: HOP-62 NSCLC
NCI-H460 lung = system: NCI-H460 lung
HOP-92 NSCLC = system: HOP-92 NSCLC
NCI-H522 lung = system: NCI-H522 lung
A549/ATCC NSCLC = system: A549/ATCC NSCLC
786-0 renal = system: 786-0 renal
COLO 205 colon = system: COLO 205 colon
DU-145 prostate = system: DU-145 prostate
K-562 leukemia = system: K-562 leukemia
MALME-3M melanoma = system: MALME-3M melanoma
MDA-MB-231 breast = system: MDA-MB-231 breast
RXF 393 renal = system: RXF 393 renal
SF-268 CNS = system: SF-268 CNS
SF-295 CNS = system: SF-295 CNS
SF-539 CNS = system: SF-539 CNS
UACC-257 melanoma = system: UACC-257 melanoma
M14 melanoma = system: M14 melanoma

SMILES	growth (NCI-H23 lung)	growth (NCI-H226 lung)	growth (NCI-H322M lung)	growth (HOP-62 NSCLC)	growth (NCI-H460 lung)	growth (HOP-92 NSCLC)	growth (NCI-H522 lung)	growth (A549/ATCC NSCLC)	growth (786-0 renal)	growth (COLO 205 colon)	growth (DU-145 prostate)	growth (K-562 leukemia)	growth (MALME-3M melanoma)	growth (MDA-MB-231 breast)	growth (RXF 393 renal)	growth (SF-268 CNS)	growth (SF-295 CNS)	growth (SF-539 CNS)	growth (UACC-257 melanoma)	growth (M14 melanoma)
C[N+](C)(C)c1ncnc2[n-]cnc12	57.8%	90.4%	105%	105%	100%	83.2%	68.9%	100%	72.7%	103%	99%	101%	98.3%	86.5%	97%	91%	88.7%	89.5%	-29.9% (active)	89.9%
O=C1NC(=O)c2cc([N+](=O)[O-])cc3cccc1c23	97.6%	106%	89%	121%	98.5%	80.2%	77.5%	89.7%	98.6%	105%	106%	131%	107%	100%	98.2%	98%	114%	105%	76.7%	93.3%
CC1Cc2c(Cl)ncnc2N(C)c2ccc(Cl)cc21 (stereo not given)	13.5%	-5.56% (active)	36.8%	13.6%	19.2%	8.05% (active)	-68.3% (active)	17.9%	8.16% (active)	-77.6% (active)	40.9%	14.7%	22.6%	-39.8% (active)	0.883% (active)	18.8%	20.2%	28.1%	4.86% (active)	11.1%
CCOC(=O)c1cnc2ccc(Br)cc2c1Nc1cccc(S(N)(=O)=O)c1	93%	88.6%	105%	97.1%	105%	91.1%	96.6%	101%	105%	128%	103%	90.7%	101%	89.9%	90.8%	88.1%	95.5%	99%	105%	110%
Cn1cc(-c2nnc(-c3cn(C)c4ncc(Br)cc34)s2)c2cc(Br)ccc21	99.5%	91.8%	89.8%	93.1%	99.4%	57.2%	94.2%	94.4%	93.5%	105%	95.4%	97.8%	78.1%	67.2%	118%	90.9%	103%	81.5%	92.5%	97%
Cc1nc(-c2ccccc2)sc1CC#N	106%	93.1%	101%	102%	103%	99.2%	94.6%	100%	104%	122%	116%	94.2%	128%	116%	118%	106%	101%	111%	123%	125%
C=CCCCCOc1ccccc1-c1cnc(OCCCCC=C)n1C	76%	92.2%	72%	77.2%	55.6%	75.2%	12.6%	50.3%	107%	46%	92.6%	30.5%	62.8%	66.5%	90.5%	79.6%	70.1%	81%	66.6%	72.6%
Cn1cc(-c2nnc(-c3cn(C)c4ncc(Br)cc34)o2)c2ccccc21	90.4%	93%	97.7%	82.5%	98.2%	77.1%	57.3%	87.4%	105%	76%	103%	49.1%	75.2%	75.3%	70.8%	89.1%	89.3%	92.1%	98.5%	96.4%
COc1cccc(-c2[nH]c(=S)ncc2C(=O)c2ccccc2)c1	97%	102%	99.9%	78.8%	91.9%	102%	70.9%	88.4%	100%	84.7%	98.4%	35%	71%	99.3%	90.6%	90%	68.6%	84.9%	97.3%	61.9%
CC1(C)C(=O)/C(=C\c2ccco2)C[C@]2(C)[C@H]3CC=C4[C@@H]5C[C@](C)(C(=O)O)CC[C@]5(C)CC[C@@]4(C)[C@]3(C)CC[C@@H]12	-64% [100 µM] (active)	-29.3% [100 µM] (active)	-91.9% [100 µM] (active)	-67.7% [100 µM] (active)	-73.5% [100 µM] (active)	-82.8% [100 µM] (active)	-64.4% [100 µM] (active)	-67.6% [100 µM] (active)	-53.6% [100 µM] (active)	-62.2% [100 µM] (active)	-33.5% [100 µM] (active)	4.42% [100 µM] (active)	-70% [100 µM] (active)	-58.5% [100 µM] (active)	-85.6% [100 µM] (active)	-77.7% [100 µM] (active)	-48.8% [100 µM] (active)	-77.5% [100 µM] (active)	-49.3% [100 µM] (active)	-43.4% [100 µM] (active)
CCOc1ccc2sc(NS(=O)(=O)c3ccc(N)cc3)nc2c1	104%	94.7%	109%	100%	104%	94%	115%	112%	115%	103%	119%	103%	118%	106%	104%	110%	109%	99.5%	111%	109%
COc1cc(C)cc2oc3oc(=N)c(C(=O)c4ccccc4)cc3c(=O)c12	108%	103%	98%	106%	105%	94.9%	96.8%	109%	106%	124%	111%	97.5%	91.8%	98.2%	108%	94.4%	106%	96.4%	111%	99.7%
N#C/C(C(=O)c1ccccc1)=C1/C(=O)Nc2ccc(F)cc21	98.4%	95.4%	108%	84.8%	106%	115%	96.6%	105%	101%	119%	110%	110%	104%	92.2%	127%	101%	102%	96.9%	103%	104%
O=C(Nc1ccc(CN2CCOCC2)c(C(F)(F)F)c1)c1nc2ccc3[nH]ncc3c2c2c1CCCC2	93.2%	91.2%	102%	78.8%	90.1%	99.2%	87.3%	63.3%	101%	83.4%	104%	82.8%	106%	95.9%	99.7%	103%	97.7%	99.1%	88.9%	91.6%
C=CCCC1(C)NC(=O)NC1=O (stereo not given)	96.5%	105%	108%	84%	104%	87.1%	86.1%	93.4%	93.5%	102%	102%	83.3%	111%	101%	121%	98%	95.7%	104%	104%	98.1%
C#C[C@]1(O)CC[C@H]2[C@@H]3CC=C4c5nc(Nc6ncccn6)sc5CC[C@]4(C)[C@H]3CC[C@@]21C	77.8%	68.8%	74.3%	38.3%	31.2%	52.2%	81%	43.4%	-45.2% (active)	92.4%	61.1%	33.8%	47.6%	34.2%	-59.1% (active)	29.5%	-66.2% (active)	-50.1% (active)	-16% (active)	43.8%
O=C(N[C@@H]1CCCc2ccccc21)[C@H](CCC(=O)N1CCN(C2CCCCC2)CC1)N1C(=O)[C@@H](N2C(=O)OC[C@@H]2c2ccccc2)[C@H]1/C=C/c1ccccc1	57.7%	64.4%	34.6%	61.3%	29.4%	2.75% (active)	52.3%	28%	42.1%	34.4%	57.9%	14.6%	-41.1% (active)	16.4%	23%	15.8%	30.3%	4.65% (active)	10.7%	14.2%
C[n+]1c2ccccc2nc2c(N)cc(N)cc21	71.9%	37.2%	71.2%	56.6%	86.6%	84.2%	52.2%	82%	62.2%	49.8%	93.5%	36.4%	3.51% (active)	87.3%	112%	24.8%	89.5%	48.6%	92.8%	96%
CCOC(=O)Nc1ccc2c(c1)/C(=N\NC(=S)NC)c1ccccc1-2	93.8%	107%	92.3%	108%	65.1%	85.9%	68%	55.7%	64.4%	106%	88.9%	77.2%	115%	65%	7.59% (active)	101%	46.8%	71.4%	107%	78.2%
COc1ccc(C=C2c3ccccc3-c3ccccc32)cc1	67.6%	68.6%	72.2%	55.2%	30.6%	67.3%	13.7%	52.2%	58.5%	29.6%	84.6%	18.8%	63.5%	59.2%	54.5%	53.8%	31.7%	43.7%	52.3%	30%
COc1ccc(/C=C/C=C\C(=O)c2ccc(-n3ccnc3)cc2)cc1	94.1%	84.3%	101%	101%	92.7%	96.5%	85.3%	81.9%	-0.616% (active)	101%	98%	66.2%	92.8%	94%	92.7%	96.2%	99.7%	97.9%	93.1%	21.3%
O=C(O)CC1CCCCC1c1ccccc1 (stereo not given)	111%	98.7%	103%	112%	119%	99.8%	90.1%	106%	103%	113%	117%	109%	112%	116%	106%	109%	100%	91.9%	112%	97.2%
O=[N+]([O-])c1cc([N+](=O)[O-])c(NN=C(c2ccc(O)cc2)c2ccc(O)cc2)cc1Cl	-72.9% (active)	-28% (active)	9.47% (active)	-91.2% (active)	-6.95% (active)	-69.6% (active)	-55.1% (active)	-71.2% (active)	-89% (active)	25.6%	-77.9% (active)	101%	-51.6% (active)	-70.4% (active)	-76.5% (active)	-91.8% (active)	104%	-51.9% (active)	-79.9% (active)	-86.8% (active)
Cc1cc(N2CCCCCC2)nc(N2CCN(CC(=O)Nc3ccc4c(ccn4Cc4ccccc4)c3)CC2)n1	48.3%	53.5%	80.7%	54.1%	36.7%	8.3% (active)	55%	46.8%	39%	31.2%	70.7%	12.1%	50.9%	54.6%	6.02% (active)	71.2%	20.4%	55.7%	61.3%	15.6%
Brc1ccc(-c2nnc3c4[nH]ccc4ncn23)cc1	88.3%	96.7%	91%	92.6%	90.1%	69.6%	80.9%	91.8%	94%	109%	101%	79.9%	101%	44.4%	107%	92.4%	96.1%	102%	109%	102%
O=C1CN(Cc2ccc(C(=O)NO)cc2)C(=O)[C@@H](Cc2ccccc2)N1	100%	104%	102%	102%	103%	102%	98.2%	96.4%	95.8%	114%	111%	98%	94%	102%	112%	99.7%	99.3%	99.7%	93.2%	107%
O=C1Cc2c(sc3c(F)cccc23)C(c2ccccc2[N+](=O)[O-])N1 (stereo not given)	98.6%	79.3%	99%	91.5%	76.9%	92.2%	102%	106%	110%	113%	107%	97.1%	94.5%	84.9%	125%	93.8%	101%	89.4%	120%	101%
CCN(CC)c1ccc(/C=C/C=C2\NC(=O)NC2=O)cc1	49.8%	69%	63.3%	45.3%	19.7%	31.1%	-36% (active)	37.2%	9.14% (active)	33.7%	40.8%	13.9%	51.8%	64.1%	2.31% (active)	54.8%	24.1%	10.4%	43%	17.7%
CC1(C)CC[C@]2(C(=O)O)CC[C@]3(C)[C@H](CC[C@@H]4[C@@]5(C)CCC(=O)C(C)(C)[C@@H]5CC[C@]43C)[C@H]2[C@H]1OC(=O)C(F)(F)F	-62.4% [100 µM] (active)	-51.2% [100 µM] (active)	-65.6% [100 µM] (active)	-79.6% [100 µM] (active)	-66.1% [100 µM] (active)	-79.6% [100 µM] (active)	-71.2% [100 µM] (active)	-52.7% [100 µM] (active)	-72.7% [100 µM] (active)	-72% [100 µM] (active)	-53.4% [100 µM] (active)	1.66% [100 µM] (active)	-65% [100 µM] (active)	-62.3% [100 µM] (active)	-82.1% [100 µM] (active)	-92.4% [100 µM] (active)	-62.5% [100 µM] (active)	-86% [100 µM] (active)	-87% [100 µM] (active)	-35.2% [100 µM] (active)
